These results are taken from PubChem BioAssay (NCI).

Compounds without any hit were thinned out: in the full panel of roughly 83,000, 20% have a hit.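 Negative percent growth values reflect cell death: -40 means 40% of the cells present at the start died, and -100 means all died.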 Unmarked numbers belong to inactive results. Active and inactive are the calls of the source. Rule for the calls: active = growth percent below 10; inactive = the rest.

This test has as its system MDA-MB-468 breast. In words: NCI-60 one-dose screen, 48 h (100 = growth as untreated, 0 = no growth, -100 = all killed). The note with it: 10 µM unless noted.
As to `Cc1cc(N=Nc2ccc(-c3ccc(N=Nc4ccc(O)c(C(=O)O)c4)cc3)cc2)c(N)c(N=Nc2ccc(C(=O)O)cc2)c1N`, the growth is 92.6%.
Take `COc1ccc2c(c1)[nH]c(=O)c1c3cccnc3cn21`: the growth is 6.19% (active).
Turning to `Cc1nccc2c3ccc(OCc4cn(-c5ccc(Br)cc5)nn4)cc3n(CCCc3ccccc3)c12`, the growth is 108%.
The figure for `CSc1nc(NCCO)c(C#N)c(-c2cccc([N+](=O)[O-])c2)n1` is 105%.
To `CCC(C)NC(=O)c1ccccc1C` (centres undefined) belongs 86.7%; to `COc1ccc(COc2ccc(/C=C3/C(=O)Nc4cc(Cl)ccc43)cc2)cc1`, 93.4%.
As for `COc1ccc2[nH]c(O)c(/C=c3/ccc4c(c3)N=C(c3ccc(F)cc3)N=4)c2c1`, the growth is 76%.
The figure for `COc1ccc(-c2cc3c(OC)c(OC)c(OC)cc3oc2=O)cc1` is 23.6%.
In the case of `CC1(C)CNC(=O)N1`, the growth is 98.2%.
As for `C[C@@H](Oc1cc(-c2cnn(C3CC4(CCCNC4)C3)c2)cnc1N)c1c(Cl)ccc(F)c1Cl` (some centres undefined), the growth was -39.3% (active).
For `FC(F)(F)c1ccc2c(Nc3cccc(C4CC(c5ccccc5)=NN4c4ccc(Cl)cc4)c3)ccnc2c1` (centres undefined), the growth is 47.4%.
Take `C=CCn1c(SCC(=O)Nc2ccc(/C(C)=N/O)cc2)nnc1-c1cc(-c2ccc(S(N)(=O)=O)cc2)nc2ccccc12`: the growth was 57%.
To `O=S(=O)(Nc1ccc(NS(=O)(=O)c2ccccc2)c(Cl)c1)c1ccccc1` belongs 116%; to `Cn1cc(-c2csc(-c3cn(C(=O)OC(C)(C)C)c4ccccc34)n2)c2ccnc(Cl)c21`, 44.8%; to `C#CCN1C(=O)/C(=c2\sc3n(c2=O)NC2C(N=3)N(CC)C(=O)N2CC)c2ccccc21` (centres undefined), 10.8%.
`CCOC(=O)c1c(Cl)c2c(n1Cc1ccccc1)-c1oncc1CCC2`: the growth was 56%.
Consider `CC(Cc1ccco1)C(=O)NC(N)=O` (centres undefined), for which the growth was 95.7%.
For the molecule `CCCCN1CCCCn2c1nc1c2c(=O)n(C)c(=O)n1C`, the growth is 102%.
As to `COc1cc(-c2nn(-c3cccc(NC(=O)Nc4cccc(C(F)(F)F)c4)c3)cc2-c2ccncc2)ccc1Cl`, the growth was -27.6% (active).
`CC(C)(C#N)N1CCN(c2ccccc2Cl)CC1`: the growth is 103%.
Consider `COc1cc(-c2cc(=O)oc3cc(O)ccc23)cc(OC)c1OC`, for which the growth was 74.2%.
The figure for `COC(=O)CCCCCCCCC1(C)C=CC(C(C)O)=CC1` (centres undefined) is 107%; for `CC(C)(C)n1cc(-c2ccnc(NCCCNS(=O)(=O)c3ccc(F)cc3)c2)c(-c2cccc(O)c2)n1` it is 24.3%.
Take `c1cn2cc(-c3ccc4ncn(C5CCCCC5)c4c3)nc(-c3ccc4c(c3)ncn4C3CCCCC3)c2n1`: the growth is -20.2% (active).
To `CN1CC=C(c2cc(NC(=O)Nc3ccc(Oc4ccnc(NC(=O)C5CC5)c4)c(F)c3)cc(C(F)(F)F)c2)CC1` belongs -30.3% (active); to `CCC/C(=N/NC(N)=O)c1ccco1`, 102%; to `CN(N)c1nc2sc3c(c2c(=O)[nH]1)CCCC3`, 113%.
On to `C#CC#CC#CC#CC#CC#CC#CC#CC[C@@H]1OC[C@H](COC(=O)O[C@@H](C(=O)O[C@H]2C[C@@]3(O)[C@@H](OC(=O)c4ccccc4)[C@@H]4[C@]5(OC(C)=O)CO[C@@H]5C[C@H](O)[C@@]4(C)C(=O)[C@H](OC(C)=O)C(=C2C)C3(C)C)[C@@H](NC(=O)c2ccccc2)c2ccccc2)O1`, for which the growth is -8.1% (active).
On to `CN(CCC#N)C(=O)Nc1ccccc1`, for which the growth was 109%.
As to `COc1cccc(CNc2cccc3cn[nH]c23)c1O`, the growth is 80.6%.
With `COc1cc(C(=O)c2cc(C)c3[nH]c4ccc(Cl)cc4c3c2C)cc(OC)c1OC`, the growth was -13.2% (active).
The figure for `CCOC(=O)C1(C(=O)OCC)N=C(c2ccccc2)C=C1c1ccccc1` is 94.1%.
As for `CCN(CC)C(Cl)=Nc1ccc(Cl)cc1`, the growth was 103%.
Take `CCOC(=O)Nc1cc2c(c(N)n1)N=C(c1ccccc1)CO2`: the growth is 2.06% (active).
In the case of `COc1ccc(/C=C2\CS(=O)(=O)C/C(=C\c3ccc(OC)cc3)C2=O)cc1`, the growth is -85.3% (active).
The figure for `COc1ccc(C2N(c3cc(OC)c(OC)c(OC)c3)C(=O)C2(F)F)cc1F` (centres undefined) is 44.5%.
As for `Cc1ccc(-c2nc3ccccc3c(=O)n2/N=C/c2cccc3ccccc23)cc1`, the growth was 80.9%.
On to `CC/C(=C(/c1ccc(Cl)cc1)c1ccc(OCCN2CCCC2)cc1)c1ccc(OC)cc1`, for which the growth was 46.5%.
To `O=C1/C(=C/c2cccc(Cl)c2)CCc2ccccc21` belongs 93.5%.
